Experimental data from PubChem BioAssay AID1159580 (chemical genetic matrix, 2015).
Hit rate of the full screen: of about 5,500 compounds, about 2,000 (36%) were called active. About 18% were inconclusive and are not listed. No stated cut-off is given here; in the data, active means normalized growth mostly below about 0.91 (no sharp cut-off); inconclusive means no clear call, values can overlap the other calls; inactive means mostly above about 0.92. The list shows a part of the results.

Assay: chemical genetic growth profiling, strain panel (AID 1159580);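 further: tested at 20 µM; growth read once vehicle control cultures reached saturation at 30 °C; 1 = growth at the plate median or of vehicle wells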
Conditions: growth OD

Measured: normalized growth

Nc1c2ccccc2nc2ccccc12
inactive: S. cerevisiae deletion strains, locus YKL009W, strain mrt4, stronger effect = lower value 0.909 | S. cerevisiae deletion strains, locus YKL068W, stronger effect = lower value 0.988 | S. cerevisiae deletion strains, locus YKR026C, strain gcn3, stronger effect = lower value 0.968 | S. cerevisiae deletion strains, locus YLR039C, strain RIC1, stronger effect = lower value 0.99 | S. cerevisiae deletion strains, locus YLR113W, strain HOG1, stronger effect = lower value 0.979 | S. cerevisiae deletion strains, locus YLR262C, strain YPT6, stronger effect = lower value 0.915 | S. cerevisiae deletion strains, locus YLR371W, strain rom2, stronger effect = lower value 0.948 | S. cerevisiae deletion strains, locus YMR125W, strain sto1, stronger effect = lower value 0.919 | S. cerevisiae deletion strains, locus YMR231W, strain pep5, stronger effect = lower value 0.985 | S. cerevisiae deletion strains, locus YMR307W, strain GAS1, stronger effect = lower value 1.13 | S. cerevisiae deletion strains, locus YNL071W, strain lat1, stronger effect = lower value 0.977 | S. cerevisiae deletion strains, locus YNL322C, strain KRE1 (second series), stronger effect = lower value 0.981 | S. cerevisiae deletion strains, locus YOL006C, strain TOP1, stronger effect = lower value 0.67 | S. cerevisiae deletion strains, locus YPR141C, strain kar3, stronger effect = lower value 1.02 | S. cerevisiae deletion strains, locus YPR163C, strain tif3, stronger effect = lower value 0.974
active: S. cerevisiae deletion strains, locus YJR075W, strain HOC1, stronger effect = lower value 0.646 | S. cerevisiae deletion strains, locus YKL085W, strain MDH1 (second series), stronger effect = lower value 0.872 | S. cerevisiae deletion strains, locus YKL085W, strain MDH1, stronger effect = lower value 0.872 | S. cerevisiae deletion strains, locus YKL160W, strain elf1, stronger effect = lower value 0.562 | S. cerevisiae deletion strains, locus YKL190W, strain CNB1, stronger effect = lower value 0.64 | S. cerevisiae deletion strains, locus YKR001C, strain vps1, stronger effect = lower value 0.481 | S. cerevisiae deletion strains, locus YKR091W, strain srl3, stronger effect = lower value 0.925 | S. cerevisiae deletion strains, locus YLL001W, strain dnm1, stronger effect = lower value 0.476 | S. cerevisiae deletion strains, locus YLL026W, stronger effect = lower value 0.555 | S. cerevisiae deletion strains, locus YLL041C, strain sdh2, stronger effect = lower value 0.784 | S. cerevisiae deletion strains, locus YLR027C, strain aat2, stronger effect = lower value 0.453 | S. cerevisiae deletion strains, locus YLR058C, strain SHM2, stronger effect = lower value 0.613 | S. cerevisiae deletion strains, locus YLR102C, strain apc9, stronger effect = lower value 0.823 | S. cerevisiae deletion strains, locus YLR221C, strain rsa3, stronger effect = lower value 0.516 | S. cerevisiae deletion strains, locus YLR258W, strain gsy2, stronger effect = lower value 0.53 | S. cerevisiae deletion strains, locus YLR262C, strain YPT6 (second series), stronger effect = lower value 0.843 | S. cerevisiae deletion strains, locus YLR268W, strain sec22, stronger effect = lower value 0.515 | S. cerevisiae deletion strains, locus YLR320W, strain mms22, stronger effect = lower value 0.565 | S. cerevisiae deletion strains, locus YLR330W, strain CHS5, stronger effect = lower value 0.886 | S. cerevisiae deletion strains, locus YLR342W, strain FKS1 (second series), stronger effect = lower value 0.713 | S. cerevisiae deletion strains, locus YLR342W, strain FKS1, stronger effect = lower value 0.792 | S. cerevisiae deletion strains, locus YLR357W, strain rsc2, stronger effect = lower value 1.2 [resistant] | S. cerevisiae deletion strains, locus YLR370C, strain arc18, stronger effect = lower value 0.7 | S. cerevisiae deletion strains, locus YLR384C, strain iki3, stronger effect = lower value 0.853 | S. cerevisiae deletion strains, locus YLR418C, strain cdc73, stronger effect = lower value 0.689 | S. cerevisiae deletion strains, locus YML016C, strain PPZ1, stronger effect = lower value 0.847 | S. cerevisiae deletion strains, locus YML032C, strain rad52, stronger effect = lower value 0.314 | S. cerevisiae deletion strains, locus YML120C, strain ndi1, stronger effect = lower value 0.582 | S. cerevisiae deletion strains, locus YML124C, strain tub3, stronger effect = lower value 0.743 | S. cerevisiae deletion strains, locus YMR058W, strain fet3, stronger effect = lower value 0.639 | S. cerevisiae deletion strains, locus YMR078C, strain ctf18, stronger effect = lower value 0.763 | S. cerevisiae deletion strains, locus YMR129W, stronger effect = lower value 0.693 | S. cerevisiae deletion strains, locus YMR205C, strain PFK2, stronger effect = lower value 0.634 | S. cerevisiae deletion strains, locus YMR223W, strain ubp8, stronger effect = lower value 0.557 | S. cerevisiae deletion strains, locus YMR263W, strain SAP30, stronger effect = lower value 0.767 | S. cerevisiae deletion strains, locus YNL067W, strain RPL9B, stronger effect = lower value 0.606 | S. cerevisiae deletion strains, locus YNL128W, strain TEP1, stronger effect = lower value 0.733 | S. cerevisiae deletion strains, locus YNL153C, strain GIM3, stronger effect = lower value 0.713 | S. cerevisiae deletion strains, locus YNL183C, strain NPR1, stronger effect = lower value 0.771 | S. cerevisiae deletion strains, locus YNL209W, strain ssb2, stronger effect = lower value 0.663 | S. cerevisiae deletion strains, locus YNL233W, strain BNI4, stronger effect = lower value 0.74 | S. cerevisiae deletion strains, locus YNL248C, strain rpa49, stronger effect = lower value 0.445 | S. cerevisiae deletion strains, locus YNL250W, strain rad50, stronger effect = lower value 0.78 | S. cerevisiae deletion strains, locus YNL271C, strain bni1, stronger effect = lower value 0.87 | S. cerevisiae deletion strains, locus YNL298W, strain CLA4, stronger effect = lower value 0.847 | S. cerevisiae deletion strains, locus YNL307C, strain MCK1, stronger effect = lower value 0.715 | S. cerevisiae deletion strains, locus YNL322C, strain KRE1, stronger effect = lower value 0.698 | S. cerevisiae deletion strains, locus YNR049C, strain mso1, stronger effect = lower value 0.672 | S. cerevisiae deletion strains, locus YNR052C, strain pop2, stronger effect = lower value 0.778 | S. cerevisiae deletion strains, locus YOL012C, strain htz1 2.35 [resistant] | S. cerevisiae deletion strains, locus YOL147C, strain pex11, stronger effect = lower value 0.661 | S. cerevisiae deletion strains, locus YOR001W, strain rrp6, stronger effect = lower value 0.309 | S. cerevisiae deletion strains, locus YOR061W, strain CKA2, stronger effect = lower value 0.824 | S. cerevisiae deletion strains, locus YOR069W, strain VPS5, stronger effect = lower value 0.811 | S. cerevisiae deletion strains, locus YOR070C, strain gyp1, stronger effect = lower value 0.625 | S. cerevisiae deletion strains, locus YOR080W, strain dia2, stronger effect = lower value 0.783 | S. cerevisiae deletion strains, locus YOR083W, strain WHI5, stronger effect = lower value 0.501 | S. cerevisiae deletion strains, locus YOR106W, strain vam3, stronger effect = lower value 0.445 | S. cerevisiae deletion strains, locus YOR136W, strain idh2, stronger effect = lower value 0.805 | S. cerevisiae deletion strains, locus YOR144C, strain elg1, stronger effect = lower value 0.752 | S. cerevisiae deletion strains, locus YOR184W, strain ser1, stronger effect = lower value 0.41 | S. cerevisiae deletion strains, locus YOR231W, strain MKK1, stronger effect = lower value 0.67 | S. cerevisiae deletion strains, locus YOR265W, strain rbl2, stronger effect = lower value 0.706 | S. cerevisiae deletion strains, locus YOR270C, strain vph1, stronger effect = lower value 0.599 | S. cerevisiae deletion strains, locus YOR290C, strain snf2, stronger effect = lower value 0.371 | S. cerevisiae deletion strains, locus YOR316C, strain cot1, stronger effect = lower value 0.808 | S. cerevisiae deletion strains, locus YPL051W, strain arl3, stronger effect = lower value 0.696 | S. cerevisiae deletion strains, locus YPL055C, strain LGE1, stronger effect = lower value 0.659 | S. cerevisiae deletion strains, locus YPL078C, strain atp4, stronger effect = lower value 0.674 | S. cerevisiae deletion strains, locus YPL106C, strain sse1, stronger effect = lower value 0.781 | S. cerevisiae deletion strains, locus YPL240C, strain hsp82, stronger effect = lower value 0.8 | S. cerevisiae deletion strains, locus YPL241C, strain CIN2, stronger effect = lower value 0.837 | S. cerevisiae deletion strains, locus YPL256C, strain CLN2, stronger effect = lower value 0.778 | S. cerevisiae deletion strains, locus YPR119W, strain clb2, stronger effect = lower value 0.862 | S. cerevisiae deletion strains, locus YPR167C, strain met16, stronger effect = lower value 0.758 | S. cerevisiae deletion strains, strain wtn01, stronger effect = lower value 0.42 | S. cerevisiae strains, strain wild type, stronger effect = lower value 0.601
